Assay results as given in PubChem BioAssay.
Calls of active or inactive are those of the source.

Columns and labels:
[1] = tested on: Plasmodium falciparum Sir2 (PF13_0152, Sir2A); experiment: Plasmodium falciparum Sir2A binding compounds – biochemical, small-molecule microarray, 635 nm fluorescence, primary screen (AID 1098); settings: fluorescence 635 nm, higher = more signal;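 further: score merges spot fluorescence intensity with its signal-to-noise ratio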
[2] = probe aDKK1 binding to arrayed compounds – biochemical, biotinylated probe, 635/667 nm fluorescence, primary screen (AID 1099); settings: small-molecule microarray, higher = more signal;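 further: score merges 667nm spot fluorescence with signal to noise across triplicate slides; reference of the scale not given here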
[3] = probe aCHRDL2 binding to arrayed compounds – biochemical, biotinylated probe, 635/667 nm fluorescence, primary screen (AID 1100); settings: small-molecule microarray, higher = more signal
[4] = change in splice reporter luminescence, either direction, cell-based, HEK293, spliceosome inhibition project, primary screen (AID 1101); settings: HEK293 splicing luciferase reporter, 24 h, higher = more signal, called active from +8 up or from −8 down;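 further: HEK293 cells carrying a splicing-competent luciferase reporter gene; test concentration not given here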
[5] = biological target: Fibroblast growth factor 10 (Homo sapiens) (UniProt O15520); experiment: compounds binding fibroblast growth factor 10 – biochemical, small-molecule microarray, 635 nm fluorescence, primary screen (AID 1102); settings: FGF10 binding, fluorescence 635 nm, higher = more signal
Fibroblast growth factor 10 (Homo sapiens), sequence (O15520 whole entry, looked up): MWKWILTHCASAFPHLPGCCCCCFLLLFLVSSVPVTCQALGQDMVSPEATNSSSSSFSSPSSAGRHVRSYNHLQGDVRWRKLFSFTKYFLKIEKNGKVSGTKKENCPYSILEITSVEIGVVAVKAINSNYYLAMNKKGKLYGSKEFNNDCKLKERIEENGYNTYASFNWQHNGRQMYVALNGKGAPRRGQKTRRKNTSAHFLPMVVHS

[6] = tested on: glycogen synthase kinase-3 (GSK3A per assay name; protocol says GSK3B); experiment: compounds binding glycogen synthase kinase-3 – biochemical, small-molecule microarray, 635 nm fluorescence, GSK3A, primary screen (AID 1103); settings: fluorescence 635 nm, higher = more signal; further: the record names both GSK3A and GSK3B
[7] = biological target: Epidermal growth factor receptor (Homo sapiens) (UniProt P00533); experiment: compounds binding epidermal growth factor receptor – biochemical, small-molecule microarray, 635 nm fluorescence, primary screen (AID 1104); settings: EGFR binding, higher = more signal;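 further: score merges 667 nm emission intensity with spot signal to noise over triplicate slides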
Epidermal growth factor receptor (Homo sapiens), sequence (P00533 whole entry, looked up): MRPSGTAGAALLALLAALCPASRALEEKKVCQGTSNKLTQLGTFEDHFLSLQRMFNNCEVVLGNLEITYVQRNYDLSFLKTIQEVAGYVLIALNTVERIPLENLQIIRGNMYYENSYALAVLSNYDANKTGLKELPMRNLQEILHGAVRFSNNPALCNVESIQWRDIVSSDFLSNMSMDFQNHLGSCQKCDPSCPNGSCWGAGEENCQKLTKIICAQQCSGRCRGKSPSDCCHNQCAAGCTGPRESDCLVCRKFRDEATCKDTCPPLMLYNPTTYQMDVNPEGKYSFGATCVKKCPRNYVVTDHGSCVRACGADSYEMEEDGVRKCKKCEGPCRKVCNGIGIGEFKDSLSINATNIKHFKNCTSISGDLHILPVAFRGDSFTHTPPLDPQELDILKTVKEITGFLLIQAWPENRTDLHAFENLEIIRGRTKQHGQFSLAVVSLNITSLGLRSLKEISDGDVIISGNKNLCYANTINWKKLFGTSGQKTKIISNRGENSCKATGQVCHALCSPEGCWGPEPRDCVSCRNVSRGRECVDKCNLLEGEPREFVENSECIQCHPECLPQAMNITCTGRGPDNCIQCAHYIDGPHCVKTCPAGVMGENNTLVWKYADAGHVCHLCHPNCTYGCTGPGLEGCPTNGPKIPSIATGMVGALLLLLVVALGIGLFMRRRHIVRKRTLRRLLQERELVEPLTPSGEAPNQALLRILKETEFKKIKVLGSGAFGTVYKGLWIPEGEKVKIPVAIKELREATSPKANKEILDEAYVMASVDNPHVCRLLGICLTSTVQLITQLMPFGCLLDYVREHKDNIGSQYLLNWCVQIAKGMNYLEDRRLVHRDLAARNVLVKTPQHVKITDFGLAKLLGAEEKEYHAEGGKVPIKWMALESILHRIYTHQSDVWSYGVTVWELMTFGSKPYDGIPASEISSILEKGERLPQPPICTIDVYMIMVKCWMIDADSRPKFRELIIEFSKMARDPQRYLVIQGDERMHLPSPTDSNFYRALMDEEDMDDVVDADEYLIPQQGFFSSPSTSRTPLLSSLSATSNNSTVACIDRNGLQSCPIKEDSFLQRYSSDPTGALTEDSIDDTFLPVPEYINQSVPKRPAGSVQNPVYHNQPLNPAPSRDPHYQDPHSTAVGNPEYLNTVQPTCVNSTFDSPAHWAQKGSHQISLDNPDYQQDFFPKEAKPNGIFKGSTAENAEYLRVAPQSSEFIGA

[8] = biological target: Follistatin-related protein 3 (Homo sapiens) (UniProt O95633); experiment: compounds binding follistatin-related protein 3 – biochemical, small-molecule microarray, 635 nm fluorescence, primary screen (AID 1105); settings: FSTL3 binding, higher = more signal;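 further: score merges emission near 667 nm and signal to noise per printed spot across three slides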
Follistatin-related protein 3 (Homo sapiens), sequence (O95633 whole entry, looked up): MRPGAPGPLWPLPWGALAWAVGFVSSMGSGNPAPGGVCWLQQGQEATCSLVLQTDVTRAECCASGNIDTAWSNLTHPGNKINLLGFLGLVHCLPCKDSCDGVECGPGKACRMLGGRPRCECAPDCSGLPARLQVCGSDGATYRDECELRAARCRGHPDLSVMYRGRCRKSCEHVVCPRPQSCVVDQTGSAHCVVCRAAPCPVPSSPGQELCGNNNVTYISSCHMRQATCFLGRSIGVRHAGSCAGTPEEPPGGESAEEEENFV

[9] = biological target: Dickkopf-related protein 1 (Homo sapiens) (UniProt O94907); experiment: small molecules binding DKK1 protein – biochemical, small-molecule microarray, 635 nm fluorescence scan, primary screen (AID 1106); settings: higher = more signal;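 further: score merges emission near 667 nm with signal to noise over three replicate slides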
Dickkopf-related protein 1 (Homo sapiens), sequence (O94907 whole entry, looked up): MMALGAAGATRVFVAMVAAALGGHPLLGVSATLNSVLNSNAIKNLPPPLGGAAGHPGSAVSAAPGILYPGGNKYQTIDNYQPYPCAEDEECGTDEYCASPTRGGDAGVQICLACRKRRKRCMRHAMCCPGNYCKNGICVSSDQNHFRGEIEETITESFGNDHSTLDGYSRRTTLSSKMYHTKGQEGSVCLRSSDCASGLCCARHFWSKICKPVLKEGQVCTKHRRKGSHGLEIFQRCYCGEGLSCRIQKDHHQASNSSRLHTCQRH

[10] = tested on: Inhibin beta A chain (activin A); experiment: small molecules binding activin A – biochemical, small-molecule microarray, 635 nm fluorescence scan, primary screen (AID 1107); settings: INHBA, higher = more signal;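 further: mouse activin A protein probed at 4.33 µg/mL on printed slides; score merges bound-protein fluorescence near 667 nm with spot signal-to-noise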

SMILES	composite z-score [1]	composite z-score [2]	composite z-score [3]	z-score [4]	composite z-score [5]	composite z-score [6]	composite z-score [7]	composite z-score [8]	composite z-score [9]	composite z-score [10]
COCCOC(=O)N1C(=O)[C@@]2(c3cc(C#CC4=CCCCC4)ccc31)[C@H](c1ccccc1OCCO)N1[C@H](c3ccccc3)[C@H](c3ccccc3)OC(=O)[C@H]1[C@@H]2C(N)=O	1.35	-0.0668	-0.144	-3.87 (inactive)	1.29	1.31	0.766	1.2	0.912	0.557
COc1ccc(CCNC(=O)[C@@]2(C)c3ccccc3C(=O)N(Cc3cc(C(F)(F)F)cc(C(F)(F)F)c3)[C@H]2c2ccc(CO)cc2)cc1	0.569	1.64	1.02	-0.926 (inactive)	0.329	0.651	0.875	0.371	0.338	-0.307
C=CCOC(=O)[C@H]1[C@@H]2C(=O)O[C@@H](c3ccccc3)[C@@H](c3ccccc3)N2[C@@H](c2ccc(OCCOC(=O)[C@@H]3C[C@@H]4C(=O)N[C@@H](CC(C)C)C(=O)N4[C@@H]3c3ccc(O)cc3)cc2)[C@]12C(=O)Nc1ccc(I)cc12	1.09	0.0615	-0.0756	-1.41 (inactive)	0.649	1.13	0.993	0.644	0.928	-0.0053
CO[C@H]1O[C@H](CO)[C@@H](OC(=O)Nc2ccccc2)[C@@H]2OC(=O)[C@H](Cc3ccccc3)C/C=C/C[C@@H](Cc3ccccc3)C(=O)O[C@@H]12	1.46	0.273	0.651	-0.724 (inactive)	1.04	0.56	0.0366	0.877	0.048	1.14
COc1cc2c(cc1O)C(C1CC1)N(Cc1ccc([N+](=O)[O-])o1)CC2 (stereo not given)	1.53	0.158	0.391	-0.28 (inactive)	0.839	0.812	0.117	0.228	-0.327	0.822
[N-]=[N+]=NCc1ccccc1C[C@]1(C(=O)N2CCOCC2)N=C(c2ccc(OCCCO)cc2)O[C@H]1c1ccccc1CN=[N+]=[N-]	1.33	1.42	1.39	-1.2 (inactive)	1.39	0.935	-0.134	0.217	-0.275	1.43
C=CCC(OC(C)=O)[C@@H]1[C@@H](N(Cc2cc3ccccc3o2)C(=O)c2cccc3ccccc23)c2cc(OCCCO)ccc2N1C(=O)c1ccc2ccccc2c1 (stereo not given in full)	-0.459	0.245	0.246	-1.18 (inactive)	0.0473	-0.553	-0.0798	0.182	0.0022	0.867
COCCOC(=O)N1C(=O)[C@@]2(c3cc(C#CC4(O)CCCCCC4)ccc31)[C@H](c1ccccc1OCCO)N1[C@H](c3ccccc3)[C@H](c3ccccc3)OC(=O)[C@H]1[C@@H]2C(=O)N1CCCCCCC1	1.56	2.22	1.43	-0.901 (inactive)	0.846	0.502	0.638	1.5	1.09	1.71
NCCCC[C@@H]1NC(=O)[C@H]2C[C@@H](C(=O)NCc3ccc(F)cc3)[C@@H](c3cccc(OCCO)c3)N2C1=O	1.43	0.0142	-0.142	-0.436 (inactive)	1.32	1.34	0.803	1.47	1.6	0.799
CCC[C@@H]1[C@@H](Sc2ccccc2)[C@@H](C(=O)O)[C@H](c2ccc(C)cc2)N1S(=O)(=O)c1ccc(C)cc1	1.05	0.505	0.284	-0.114 (inactive)	1.25	1.36	0.163	1.34	0.188	0.267
Cc1c(NC(=O)/C(C#N)=C/c2ccc(Cl)cc2)c(=O)n(-c2ccccc2)n1C	0.878	-0.115	0.1	-0.0648 (inactive)	0.938	0.0624	0.324	0.371	0.101	0.311
CC(C)CNC(=O)[C@@H]1c2ccccc2C(=O)N(Cc2ccccc2Cl)[C@H]1c1ccc(CO)cc1	1.29	0.495	0.959	0.587 (inactive)	-0.765	0.729	-0.519	-0.644	-1.17	-0.114
CN1C=C(C(=O)OCCS(C)(=O)=O)C(C(=O)OCCS(C)(=O)=O)=CC(CCCO)=CC1c1ccc(CN2CCCC2)cc1 (stereo not given)	0.867	0.633	0.539	-0.0863 (inactive)	1.27	1.3	0.566	1.32	0.602	0.969
C=CCOC(=O)[C@@H]1[C@H]2C(=O)O[C@H](c3ccccc3)[C@H](c3ccccc3)N2[C@H](c2ccc(OCCOC(=O)[C@H]3C[C@H]4C(=O)NCC(=O)N4[C@H]3c3ccc(O)cc3)cc2)[C@@]12C(=O)Nc1ccc(I)cc12	1.57	0.159	0.21	1.14 (inactive)	0.613	1.35	0.728	1.02	0.674	-0.0057
CC(C)CNC(=O)[C@@H]1c2ccccc2C(=O)N(C(C)C)[C@H]1c1ccc(CO)cc1	1.36	0.0026	0.763	-1.26 (inactive)	-0.787	-0.221	-0.5	-0.573	-0.382	0.849
CN1C(=O)[C@]2(CCC(=O)OC(C)(C)C)N=C(c3ccc(OCCCO)cc3)O[C@@H]2c2ccccc21	1.14	-0.0732	0.651	-0.432 (inactive)	1.38	1.29	-0.0099	0.659	0.297	0.643

SMILES	composite z-score [1]	composite z-score [2]	composite z-score [3]	z-score [4]	composite z-score [5]	composite z-score [6]	composite z-score [7]	composite z-score [8]	composite z-score [9]	composite z-score [10]
NCCCC[C@@H]1NC(=O)[C@H]2C[C@@H](C(=O)O)[C@@H](c3cccc(OCCO)c3)N2C1=O	1.61	1.21	0.752	-0.615 (inactive)	1.51	1.35	1.53	1.53	1.62	1.03
COC(=O)C1=CC(CCCO)=CC(C2CC2)N(Cc2cccc(OC(F)(F)F)c2)C=C1C(=O)OC (stereo not given)	1.19	0.0765	0.234	0.449 (inactive)	0.107	-0.363	-0.659	0.315	-0.59	0.674
CCCCC(O)C1C=CC2C(=O)NC(=O)C2N1Nc1ccc(Cl)cc1Cl (stereo not given)	0.976	0.635	1.03	-0.167 (inactive)	0.228	-0.104	-0.429	-0.125	-0.8	0.979
O=C1O[C@H](c2ccccc2)[C@H](c2ccccc2)N2[C@H]1[C@@H](C(=O)N1CCN(c3ncccn3)CC1)[C@]1(C(=O)Nc3ccccc31)[C@H]2c1ccc(O)cc1	0.612	0.571	0.544	-0.117 (inactive)	0.506	0.799	-0.149	-0.0987	0.165	0.0112
CC(C)C[C@@H]1NC(=O)[C@@]23C(=O)N[C@@H](Cc4ccccc4)C2[C@H](C)[C@@]2(C)O[C@H]2C3/C=C/C/C=C\CNC(=O)[C@@H](CC(C)C)NC1=O (stereo not given in full)	0.331	-0.299	-0.496	-0.958 (inactive)	0.37	0.193	0.367	1.1	0.511	0.904
O=C1N(CCS(=O)(=O)c2ccccc2)c2ccccc2[C@@H]2OC(c3ccc(OCCCO)cc3)=N[C@]12CCS(=O)(=O)c1ccccc1	0.982	0.753	0.585	-0.254 (inactive)	0.989	1.26	0.917	1.42	1.16	0.878
C[C@@H](OCc1ccccc1)C1NC(=O)[C@@]23C(=O)N[C@@H](Cc4ccccc4)C2[C@H](C)[C@@]2(C)O[C@H]2C3/C=C/C/C=C\CNC(=O)[C@H](Cc2ccccc2)NC1=O (stereo not given in full)	0.21	-0.288	-0.743	-0.708 (inactive)	1.35	0.297	0.12	0.869	0.443	1.08
CO[C@H]1O[C@H](CO)[C@@H](OC(=O)Nc2ccc(C(F)(F)F)cc2)[C@H](OC(=O)Nc2ccccc2-c2ccccc2)[C@@H]1OC(=O)Nc1ccccc1-c1ccccc1	1.46	1.07	0.61	-0.0628 (inactive)	1.04	1.29	0.35	1.37	0.507	0.0026
CC(C)C(=C=CC[C@@H](O)c1cccc(OCCO)c1)CCO	0.725	0.0614	0.111	-0.87 (inactive)	1.51	-0.615	-0.554	0.457	0.137	0.677
CN(C)CCCNC(=O)[C@@]1(Cc2ccccc2I)c2ccccc2C(=O)N(Cc2ccccc2)[C@H]1c1ccc(CO)cc1	1.54	1.04	-0.726	0.652 (inactive)	1.37	1.33	0.17	0.617	0.707	0.0573
COc1ccc([Si](C)(C)[C@H]2[C@H](CC(=O)N3Cc4ccccc4C[C@H]3CO)O[C@@]3(C(=O)N(Cc4cccc(N5C(=O)c6cccc7cccc5c67)c4)c4ccccc43)[C@@H]2C)cc1	1.63	-0.37	-0.151	-1.87 (inactive)	1.31	0.627	0.774	1.28	0.948	1.2
C=CCC(OC(C)=O)[C@@H]1[C@@H](N(Cc2ccc(-c3cccc(C(F)(F)F)c3)o2)C(=O)Cc2ccc(F)cc2)c2cc(OCCCO)ccc2N1C(=O)c1ccc2ccccc2n1 (stereo not given in full)	-0.106	0.0195	0.416	-0.362 (inactive)	-0.218	-1.85	-0.35	-0.281	-0.0545	1.58
COc1ccc([Si](C)(C)[C@@H]2[C@@H](CCO)O[C@]3(C(=O)N(Cc4ccccc4)c4ccc(N5C(=O)c6ccccc6Oc6ccccc65)cc43)[C@H]2C)cc1	0.0104	-0.171	0.462	-1.28 (inactive)	-0.673	-1.02	-1.04	-0.398	-0.328	-0.0458
O=C1C2C=CC(C(O)c3cccs3)N(Nc3ccccc3)C2C(=O)N1c1ccccc1 (stereo not given)	0.695	0.742	0.467	-0.145 (inactive)	0.0597	-0.828	0.0148	-0.03	0.034	1.42
C=CCNC(=O)[C@@H]1[C@H]2C(=O)O[C@H](c3ccccc3)[C@H](c3ccccc3)N2[C@H](c2ccc(O)cc2)[C@@]12C(=O)Nc1ccc(C#CC3(O)CCCCCC3)cc12	1.1	-0.0065	-0.0122	0.405 (inactive)	0.746	-0.206	0.348	0.196	0.446	-0.195
CCCC=C(CCC)[C@@H](NC(=O)c1ccccc1)c1ccc(C(=O)OC)cc1	0.578	0.374	-0.0902	-1.98 (inactive)	1	0.294	0.891	0.806	0.162	0.613
